Results from PubChem BioAssay (NCI).
Where “and” joins values, the source holds several entries; their conditions need not be identical. Equal entries are not always repeated. About 83,000 compounds went through this panel and 20% of them were active in at least one assay; those are over-represented in the sample as a whole.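 Results are percent growth after 48 hours of single-concentration exposure. 100 means growth as in untreated cells, lower positive values show inhibition; negative values down to -100 show cell death.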 Calls of active or inactive are those of the source. Rule for the calls: active = growth percent below 10; inactive = the rest.

Columns and labels:
Assay in all cases: NCI-60 one-dose screen, 48 h (100 = growth as untreated, 0 = no growth, -100 = all killed)
Conditions in all cases: 10 µM unless noted
HCT-15 colon = tested on: HCT-15 colon
HT29 colon = tested on: HT29 colon
SNB-75 CNS = tested on: SNB-75 CNS
SNB-19 CNS = tested on: SNB-19 CNS
U251 CNS = tested on: U251 CNS
PC-3 prostate = tested on: PC-3 prostate
SK-MEL-5 melanoma = tested on: SK-MEL-5 melanoma
UACC-62 melanoma = tested on: UACC-62 melanoma
LOX IMVI melanoma = tested on: LOX IMVI melanoma
SK-MEL-28 melanoma = tested on: SK-MEL-28 melanoma
SK-MEL-2 melanoma = tested on: SK-MEL-2 melanoma
EKVX NSCLC = tested on: EKVX NSCLC
SN12C renal = tested on: SN12C renal
UO-31 renal = tested on: UO-31 renal
TK-10 renal = tested on: TK-10 renal
ACHN renal = tested on: ACHN renal
CAKI-1 renal = tested on: CAKI-1 renal
A498 renal = tested on: A498 renal
CCRF-CEM leukemia = tested on: CCRF-CEM leukemia
MOLT-4 leukemia = tested on: MOLT-4 leukemia

Structure (SMILES) | growth (HCT-15 colon) | growth (HT29 colon) | growth (SNB-75 CNS) | growth (SNB-19 CNS) | growth (U251 CNS) | growth (PC-3 prostate) | growth (SK-MEL-5 melanoma) | growth (UACC-62 melanoma) | growth (LOX IMVI melanoma) | growth (SK-MEL-28 melanoma) | growth (SK-MEL-2 melanoma) | growth (EKVX NSCLC) | growth (SN12C renal) | growth (UO-31 renal) | growth (TK-10 renal) | growth (ACHN renal) | growth (CAKI-1 renal) | growth (A498 renal) | growth (CCRF-CEM leukemia) | growth (MOLT-4 leukemia)
COC(=O)c1nc(N)nc(C(=O)OC)c1C(=O)c1ccc(OC)cc1 | 107% (inactive) and 42% (inactive) | 113% (inactive) and 68.2% (inactive) | 95.2% (inactive) and 76% (inactive) | 98.1% (inactive) and 69.9% (inactive) | 106% (inactive) and 49.6% (inactive) | 99% (inactive) and 46% (inactive) | 104% (inactive) and 57.4% (inactive) | 102% (inactive) and 35% (inactive) | 97.7% (inactive) and 52.8% (inactive) | 116% (inactive) and 69% (inactive) | 108% (inactive) and 77.3% (inactive) | 101% (inactive) and 59.3% (inactive) | 113% (inactive) and 78.5% (inactive) | 89.6% (inactive) and 66.3% (inactive) | 105% (inactive) and 92.8% (inactive) | 104% (inactive) and 52.9% (inactive) | 94.8% (inactive) and 73.6% (inactive) | 133% (inactive) and 141% (inactive) | 104% (inactive) and 39.7% (inactive) | 136% (inactive) and 12.8% (inactive)
Cc1ccc(-c2noc(CC(=O)c3ccc([N+](=O)[O-])cc3)n2)cc1 | 98.3% (inactive) | 101% (inactive) | 94.6% (inactive) | 106% (inactive) | 96.8% (inactive) | 98.6% (inactive) | 91.6% (inactive) | 91.1% (inactive) | 89.5% (inactive) | 105% (inactive) | 110% (inactive) | 95.9% (inactive) | 94.1% (inactive) | 89.6% (inactive) | 115% (inactive) | 103% (inactive) | 97.1% (inactive) | – | 96.7% (inactive) | –
CN(C)CCC(=O)c1ccc(Cl)cc1 | 111% (inactive) and 116% (inactive) | 106% (inactive) and 100% (inactive) | 78.6% (inactive) and 114% (inactive) | 95% (inactive) and 109% (inactive) | 113% (inactive) and 111% (inactive) | 92.5% (inactive) and 103% (inactive) | 103% (inactive) and 112% (inactive) | 98.5% (inactive) and 101% (inactive) | 113% (inactive) and 92.2% (inactive) | 107% (inactive) and 115% (inactive) | 115% (inactive) and 118% (inactive) | 115% (inactive) and 124% (inactive) | 97.9% (inactive) and 102% (inactive) | 87.3% (inactive) and 95.4% (inactive) | 105% (inactive) and 119% (inactive) | 114% (inactive) and 105% (inactive) | 102% (inactive) and 106% (inactive) | 121% (inactive) and 114% (inactive) | 93.2% (inactive) and 73.9% (inactive) | 94.7% (inactive) and 93.5% (inactive)
COc1cc2c(c(OC)c1OC)-c1ccc(OC)c(=O)cc1[C@@H](NC(C)=O)CC2 | 12.2% (inactive) and 8.71% (active) and 3.71% (active) | 9.16% (active) and 7.29% (active) and -16.8% (active) | 35.6% (inactive) and 76.6% (inactive) and 19.3% (inactive) | 39.5% (inactive) and 30.5% (inactive) and 19% (inactive) | 22.5% (inactive) and 14.1% (inactive) and 19% (inactive) | 25.6% (inactive) and 20.7% (inactive) and 7.6% (active) | -59.8% (active) and -36.1% (active) and -32% (active) | 36.9% (inactive) and 40.9% (inactive) and 19.1% (inactive) | 15.7% (inactive) and 18.9% (inactive) and 26.5% (inactive) | 64.5% (inactive) and 62.4% (inactive) | -1.11% (active) and 20.8% (inactive) and 30.7% (inactive) | 42.2% (inactive) and 34.6% (inactive) and 35.8% (inactive) | 35.3% (inactive) and 25.5% (inactive) and 46.8% (inactive) | 35.8% (inactive) and 44% (inactive) and 21.2% (inactive) | 61.7% (inactive) and 52.7% (inactive) | 27.8% (inactive) and 27.2% (inactive) and 30.5% (inactive) | – | -0.067% (active) and 15.5% (inactive) | 8.93% (active) and 21.5% (inactive) and 3.02% (active) | –
Cc1nn(-c2ccccc2)nc1C(=O)Nc1ccccc1C(=O)NCC1CC1 | 87.5% (inactive) and 71.2% (inactive) | 99.6% (inactive) and 72.6% (inactive) | 121% (inactive) and 4.66% (active) | 122% (inactive) and 54.3% (inactive) | 73.3% (inactive) | 85.2% (inactive) and 78.2% (inactive) | 95.7% (inactive) and 93.5% (inactive) | 86.4% (inactive) and 88.3% (inactive) | 86.9% (inactive) | 104% (inactive) and 95.8% (inactive) | 117% (inactive) and 103% (inactive) | 79.4% (inactive) | 89.2% (inactive) and 45.2% (inactive) | 95.5% (inactive) and 57.1% (inactive) | 83.5% (inactive) | 91.8% (inactive) and 19.9% (inactive) | 97.6% (inactive) and 37.7% (inactive) | – | 86.8% (inactive) | 103% (inactive) and 75.6% (inactive)
O=C1CCN(Cc2ccccc2)C(=S)N1 | 99.2% (inactive) and 98.3% (inactive) | 121% (inactive) and 98% (inactive) | 125% (inactive) and 83.2% (inactive) | 105% (inactive) and 101% (inactive) | 102% (inactive) and 98.7% (inactive) | 92.3% (inactive) | 105% (inactive) and 108% (inactive) | 102% (inactive) and 98.9% (inactive) | 105% (inactive) and 99.7% (inactive) | 126% (inactive) and 107% (inactive) | 107% (inactive) and 103% (inactive) | 111% (inactive) and 118% (inactive) | 104% (inactive) and 95.6% (inactive) | 87.5% (inactive) and 83.7% (inactive) | 106% (inactive) and 89.6% (inactive) | 104% (inactive) and 97.3% (inactive) | – | 94.6% (inactive) | 86.3% (inactive) and 98.4% (inactive) | 78.2% (inactive) and 98.5% (inactive)
CCN(CC)CCc1nc(-c2ccccc2)no1 | 78.8% (inactive) and 111% (inactive) | 64.3% (inactive) and 93.3% (inactive) | 82.1% (inactive) and 72.2% (inactive) | 89.7% (inactive) and 94.2% (inactive) | 52.7% (inactive) and 99.4% (inactive) | 81.3% (inactive) and 96.7% (inactive) | 84.6% (inactive) and 116% (inactive) | 77% (inactive) and 95.9% (inactive) | 63.9% (inactive) and 94.6% (inactive) | 89.5% (inactive) and 106% (inactive) | 98% (inactive) and 104% (inactive) | 90.6% (inactive) and 98.4% (inactive) | 68% (inactive) and 80.8% (inactive) | 65.9% (inactive) and 68.2% (inactive) | 85.1% (inactive) and 107% (inactive) | 83.2% (inactive) and 110% (inactive) | 92.3% (inactive) and 88.2% (inactive) | 108% (inactive) and 110% (inactive) | 44.2% (inactive) and 90.8% (inactive) | 101% (inactive)
CC(O)(CC(=O)CC(=O)c1ccccc1)c1ccccc1 (centres undefined) | 70.2% (inactive) and 69.4% (inactive) | 105% (inactive) and 111% (inactive) | 92.5% (inactive) and 126% (inactive) | 95.8% (inactive) and 99.9% (inactive) | 89.2% (inactive) and 84.3% (inactive) | 80.9% (inactive) | 98.6% (inactive) and 93.6% (inactive) | 101% (inactive) and 87.9% (inactive) | 110% (inactive) and 82.3% (inactive) | 99.4% (inactive) and 123% (inactive) | 126% (inactive) and 110% (inactive) | 103% (inactive) | 99.3% (inactive) and 85.3% (inactive) | 96.8% (inactive) and 94.2% (inactive) | 98.5% (inactive) and 111% (inactive) | 94.9% (inactive) and 106% (inactive) | 110% (inactive) | 79.9% (inactive) | 95.4% (inactive) and 83% (inactive) | 87.3% (inactive) and 113% (inactive)
